# The source made the active and inactive calls.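 How the source made its calls: active means average half-effect concentration of 10 µM or less in every one of the four cell panels; inactive means the rest.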
# Test system: HL-1
# Assay: protection of cardiomyocytes from stress damage, SAR follow-up, cell-based, panel, H9c2 and HL-1, H2O2, 2-deoxyglucose, ATP luminescence (AID 651642)
# Settings: H9c2/HL-1 cardiomyocyte 2-deoxyglucose damage, mean of runs, with 2-deoxyglucose
row,Compound,outcome
1,COc1cc(-c2cc(C(=O)Nc3cccc(C(=O)Nc4ccccc4)c3)c3ccccc3n2)cc(OC)c1OC,active
2,COc1cc(-c2cc(C(=O)NCC(=O)O)c3ccccc3n2)cc(OC)c1OC,inactive
3,COc1cc(-c2cc(C(=O)Nc3cccc(C(C)=O)c3)c3cc(F)ccc3n2)cc(OC)c1OC,inactive
4,COC(=O)CNC(=O)c1cccc(NC(=O)c2cc(-c3cc(OC)c(OC)c(OC)c3)nc3ccccc23)c1,active
5,CCOC(=O)c1cccc(NC(=O)c2cc(-c3cc(OC)c(OC)c(OC)c3)nc3ccc(Cl)cc23)c1,inactive
6,COc1cc(-c2cc(C(=O)Nc3cccc(C(C)=O)c3)c3ccccc3n2)cc(OC)c1OC,active
7,COc1cc(-c2cc(C(=O)NCC(=O)Nc3ccc(C(C)=O)cc3)c3cc(F)ccc3n2)cc(OC)c1OC,inactive
8,COc1ccc2nc(-c3cc(OC)c(OC)c(OC)c3)cc(C(=O)NCC(=O)Nc3ccc(C(C)=O)cc3)c2c1,active
9,COc1cc(-c2cc(C(=O)NCC(=O)Nc3ccc(C(C)=O)cc3)c3cc(C)ccc3n2)cc(OC)c1OC,active
10,COc1cc(-c2cc(C(=O)Nc3cccc(C#N)c3)c3ccccc3n2)cc(OC)c1OC,inactive
11,COc1cc(-c2cc(C(=O)NCC(=O)Nc3cccc(C(C)=O)c3)c3cccc(Cl)c3n2)cc(OC)c1OC,active
12,COc1cc(-c2cc(C(=O)Nc3cccc(C(C)=O)c3)c3ccc(Cl)cc3n2)cc(OC)c1OC,inactive
13,COc1cccc(CNC(=O)CNC(=O)c2cc(-c3cc(OC)c(OC)c(OC)c3)nc3ccccc23)c1,inactive
14,COc1ccc2c(c1OC)C(=O)N1c3ccccc3C(=O)N(Cc3ccccc3F)C21 (centres undefined),active
15,COc1cc(-c2cc(C(=O)Nc3cccc(C(=O)NC4CC4)c3)c3ccccc3n2)cc(OC)c1OC,active
16,COc1ccc(NC(=O)CNC(=O)c2cc(-c3cc(OC)c(OC)c(OC)c3)nc3ccccc23)cc1,active
17,COc1cc(-c2cc(C(=O)NCC(=O)Nc3ccc(C(C)=O)cc3)c3ccccc3n2)cc(OC)c1OC,inactive
18,COc1cc(-c2cc(C(=O)Nc3cccc(C(=O)N(C)C)c3)c3ccccc3n2)cc(OC)c1OC,inactive
19,CCOC(=O)c1cccc(NC(=O)CNC(=O)c2cc(-c3cc(OC)c(OC)c(OC)c3)nc3ccc(Br)cc23)c1,active
